From PubChem
DAX1 inh-1 – blocks DAX1 repression of SF-1 activated StAR promoter | actives 1.1% (n = 370,000) | AID 652010 | inhibition, % at 6.8 µM | HEK293T StAR-luciferase reporter, SF-1/DAX-1 repression relief;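 active = inhibition above the mean over all tested compounds plus 3 SD, cut at about 3.6% in these data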;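 note: 0% = DAX-1 cells with DMSO and 100% = cells lacking DAX-1 with DMSO; higher inhibition means more luminescence from relief of DAX-1 repression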
DAX1 inh-2 – NR0B1 (DAX1) inhibition | P51843 | HEK293 Gal4-DAX1 luciferase reporter, luminescence | inhibition, % at 6.75 µM | actives 0.99% (n = 340,000);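 active = inhibition above the mean over all tested compounds plus 3 SD, cut at about 4.2% in these data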;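 note: 0% = DAX1-transfected cells with DMSO and 100% = empty-vector control cells with DMSO; inhibition shows as a rise in luminescence from relieved DAX1 repression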
Target sequence (P51843 207-470 limits assumed): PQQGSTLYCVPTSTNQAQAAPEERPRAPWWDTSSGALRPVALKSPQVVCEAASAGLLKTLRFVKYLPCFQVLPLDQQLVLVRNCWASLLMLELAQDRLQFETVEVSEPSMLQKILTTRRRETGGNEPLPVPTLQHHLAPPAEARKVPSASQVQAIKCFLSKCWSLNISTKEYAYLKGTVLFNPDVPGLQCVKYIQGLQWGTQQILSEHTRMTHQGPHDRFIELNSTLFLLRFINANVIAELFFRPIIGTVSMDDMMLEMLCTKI
hcDAF12 agonist – activators of H. contortus DAF-12 nuclear receptor; HEK293 hcDAF-12 lit1-tk-luc reporter, luminescence; 0% DMSO, 100% Δ7-dafachronic acid; activation, % at 6.8 µM; actives 1.4% (n = 370,000); AID 652067;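 active = activation above the mean of all tested compounds plus 3 SD, cut at about 5.5% in these data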;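 note: 100% = response to 3 µM Δ7-dafachronic acid high control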
hgDAF12 agonist – agonists of H. glycines DAF-12 nuclear receptor; HEK293 GAL4-hgDAF12 UAS-luciferase reporter, agonist luminescence; normalized to butyrate control; actives 1.8% (n = 370,000); activation, % at 6.8 µM;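 active = activation above a cutoff set at the mean of all screened compounds plus 3 SD, cut at about 10% in these data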;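 note: 0% = DMSO wells and 100% = sodium butyrate wells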
ssDAF-12 act – S. stercoralis DAF-12 activation, primary screen | actives 1% (n = 370,000) | HEK293 ssDAF-12/GRIP1 lit1-tk-luc reporter, luminescence; % of 3 µM dafachronic acid response | AID 652126 | activation, % at 6.8 µM;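 active = activation above the mean over all tested compounds plus 3 SD, cut at about 0.9% in these data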;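 note: 0% = DMSO-only wells and 100% = 3 µM delta7-dafachronic acid wells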
An asterisk follows results filed as active; . = no result shown. Rows were chosen to be rich in hits. Some 4.1% of all compounds tested hit in one or more screens of this group.

SMILES	DAX1 inh-1	DAX1 inh-2	hcDAF12 agonist	hgDAF12 agonist	ssDAF-12 act
Cc1cc(C)cc(C(=O)NCCCc2ccccc2)c1	0	1	-3	-3	-2
COc1ccc(CNC(=O)COC(=O)c2ccccc2OCC(=O)Nc2ccc(SC(F)F)cc2)cc1	1	6.5*	1	2	-1
COc1ccc(NC(=O)c2ccco2)cc1NC(=O)COc1ccccc1	-2	0	1	-5	-1
Cc1ccc(CNC(=O)Nc2ccccc2)c(C)c1	1	0	1	13*	0
O=C(Nc1ccc(Cl)c(Cl)c1)c1cccnc1	0	6.3*	0	3	-2
O=C(O)c1cc(N/N=C/c2ccc(OCc3ccccc3)cc2)ccc1Cl	0	0	0	2	-1
Cc1c(/C=N/NC(=O)c2ccc(Br)o2)cnn1C	1	.	6.2*	9	0
COC(=O)[C@]12C[C@H](CC(=O)N3CCC(c4ccccc4)CC3)C(=O)N(Cc3ccc4c(c3)OCO4)C1=C[C@H](C(C)(C)C)O[C@@H]2C	-1	.	2	-1	-1
Nn1c(SCC(=O)N2c3ccccc3Sc3ccc(Cl)cc32)nnc1-c1cc(-c2ccc(F)cc2)n[nH]1	-1	.	0	5	-2
Cc1c(C(=O)O)[nH]c2ccc([N+](=O)[O-])cc12	0	.	6.2*	2	-1
CCCNC(=O)c1cc(C2CCCN(S(=O)(=O)c3cccs3)C2)on1 (centres undefined)	-1	.	-2	-2	1.1*
O=C(N/N=C/c1cccnc1)c1cccc(F)c1	1	4.9*	2	2	-1
CN(C)S(=O)(=O)c1cc(NC2CC(=O)N(c3ccc(F)cc3)C2=O)ccc1Cl (centres undefined)	0	10*	-1	-3	-1
O=C(Nc1ccc(Cl)cc1)c1ccc2snnc2c1	0	1	6.2*	11*	-1
Cc1ccccc1OCCOc1cccc(/C=N/NC(=O)Cc2nnc(N)s2)c1	-1	-1	2	12*	-1
COc1cc2c(cc1[N+](=O)[O-])n(C(C)C)c(=O)n2C(C)C	0	5.5*	-2	-4	-1
Fc1cccc(-c2cc3nc4c(c(NCc5ccco5)n3n2)CCCC4)c1	4.2*	3	3	11*	0
O=c1c(C=NCCCn2ccnc2)c(-c2ccccc2)[nH]n1-c1nc2ccccc2s1	4.3*	2	-1	3	-1
C=CCNc1nc(-c2ccc([N+](=O)[O-])cc2)cs1	0	-1	1	12*	-1
Oc1ccc(CNc2ccccc2Br)c2cccnc12	.	.	-2	-5	-2
O=S(=O)(NCc1csc(-c2cccnc2)n1)c1cccs1	1	0	0	3	0.9*
c1ccc(C2Nc3ccccc3-c3nc4ccccc4n32)cc1 (centres undefined)	2	3	1	11*	0
Cc1cccc(NC(=O)c2nc[nH]c2C(=O)N2CCC(C)CC2)c1	-1	0	-2	0	-1
O=C(CN1CCCCCC1)Nc1ccccc1	0	-1	-2	0	-1
Nc1nnc(Cc2c[nH]c3ccccc23)s1	-1	0	5.7*	3	1
SMILES	DAX1 inh-1	DAX1 inh-2	hcDAF12 agonist	hgDAF12 agonist	ssDAF-12 act
O=C(c1cccs1)N(CCN1CCCCC1)CC1CCCN(C2CCCC2)C1 (centres undefined)	0	0	3	8	0.9*
CCn1c(COc2cccc3cccnc23)nnc1SCC(=O)O	1	5.4*	-1	-1	-2
CN(C)c1ccc(C(=O)OCC(=O)N2CCCC2)cc1	0	1	0	3	0.9*
Cc1c(CCOC(=O)c2ccc([N+](=O)[O-])cc2)sc[n+]1CC(=O)c1ccccc1	-1	2	-2	-4	-1
CCCCCCn1cc(CN2CC(N3CCN(CCN(C)C)CC3)CS2(=O)=O)nn1 (centres undefined)	3.9*	.	-1	-2	-1
CCc1ccc(NC2=CC(=O)C(=O)c3ccccc32)cc1	-1	-1	1	6	0
Cn1cc(-c2cccc3[nH]cc(-c4ccccc4)c23)c2ccccc21	0	.	3	-1	1
O=C1c2ccccc2NC(c2ccc(Cl)cc2Cl)N1O (centres undefined)	0	1	2	2	-1
O=C(O)C(Oc1ccc2cc(-c3ccc(Cl)cc3)c(=O)oc2c1)c1ccccc1 (centres undefined)	0	3	-1	4	-1
CCOC(=O)c1csc(NC(=O)C2CCCN(S(=O)(=O)c3ccc(Br)s3)C2)n1 (centres undefined)	-3	.	-5	-7	-1
COC(=O)CCC(=O)OC1(C)C(=O)C=C2C=C(C3CC3)N(CCc3ccccn3)C=C2C1=O (centres undefined)	0	1	-1	0	-1
CC(=O)N1CCN(C(=O)c2cc3c(s2)CCC(C)C3)CC1 (centres undefined)	3.9*	2	0	6	1.0*
Cc1ccc(-c2ccc(CCC(=O)O)o2)cc1	0	0	-1	0	2.6*
O=C(c1cc2cc(F)ccc2[nH]1)N1CCC(Cc2ccccc2)CC1	0	1	5	1	0.9*
CC(C)c1ccc(Oc2cccc3c2S(=O)(=O)N([C@H](C)c2ccccc2)C[C@@H](COCc2ccccc2)O3)cc1	0	.	1	2	-1
CC(C)c1[nH]nc2c1C(c1ccc(Br)cc1)NC2=O (centres undefined)	0	.	-2	1	-1
O=C(CCCC(=O)c1ccc(O)cc1)c1ccc(O)cc1	2	2	4	11*	1
Cc1ccc(NC(=O)c2cnn(-c3ccccc3)c2C)c(C)c1	1	2	2	7	0
Cc1cccc(C(=O)O/N=C(\N)c2ccc(Cl)cc2)c1	0	1	5.6*	5	1.0*
Cc1cc(C)c(S(=O)(=O)N2C[C@H]3CON(C)[C@H]3C[C@H]2c2ccc(-n3ccnc3)cc2)c(C)c1	0	.	-2	-3	-1
O=C(O)/C(=C\c1ccccc1)c1ccc2ccccc2c1	1	.	1	-1	-1
CCOc1ccc(NC(=O)CN2CCN(c3ccc(F)cc3)CC2)cc1S(=O)(=O)N1CCCC1	0	1	0	-1	1.0*
CCc1ccc(N(CC(=O)N2CCOCC2)S(C)(=O)=O)cc1	0	6.7*	0	-3	-1
COc1ccc(/C=N/NC(=O)c2ccoc2C)cc1COc1ccc(Cl)cc1	-1	1	3	8	1.3*
Cc1cc(=O)nc2c3ccccc3n(CC(=O)NC(C)c3ccc4c(c3)OCCO4)n12 (centres undefined)	0	0	6.0*	0	0
CC(=O)c1nn(-c2ccc(Cl)cc2)cc1C(=O)c1ccccc1	0	0	-2	0	-2
NNC(=S)Nc1ccc(Cl)cc1	0	-1	1	3	0
Cc1ccc(C(=O)NCCc2c[nH]c3ccccc23)s1	1	1	1	10	1.3*
COC(=O)c1c(NC(=O)c2ccccc2)sc(C(N)=O)c1C	2	0	4	-4	1.0*
Cc1ccc(C(=O)NC(=S)Nc2ccccc2N2CCCC2)cc1[N+](=O)[O-]	-1	1	1	-1	1.4*
